# Experimental data: the OligoGym collection
# Molecular target: ATP2B3
# Experiment: pooled miR-30 sensor sort-seq; sequence = guide strand
# Details: shRNA
# Note: reference of the scale not given here.
row,Sequence,sensor-assay potency score (higher = more potent)
1,TTTGTAAAGCTTGTCTTCCGGG,-0.371
2,TGAAACTGCAGGAACTTGGAGA,0.195
3,TTGCTGTTCAAGATGTTGGTGC,0.726
4,TTAGGCAACTTTATACAGCAGC,-0.477
5,TTTTTTTGCATGAAGATGCTGA,0.145

# Molecular target: ATP2C2
# Experiment: as above
# Details: shRNA
row,Sequence,sensor-assay potency score (higher = more potent)
1,TCATCTTAAACACTTCTCCGAA,-0.15
2,TTCTGCTCTGAACTGAATGGAA,-0.474
3,TAGAGGAACATGTGGTTCCTGA,-0.803
4,TTGTGCTTTGGGCTGGTCCTGA,-0.105
5,TTTAATATCACTTAAGTCCATC,-0.736
6,TAAGAGGAAAAACTGATCCGGT,-0.305
7,TTGTACATGGTGCAGTAGCGGA,-1.45
8,TCATCTTCACAGACACACCAGA,-0.317
9,TACGACATCACCAGGAACCAGT,-0.544
10,TTAAACACTTCTCCGAACTGAG,-0.019
11,TTCCTCTTCGTCCTTCTCCAGC,-1.04

# Molecular target: ATP6V0A1
# Experiment: as above
# Details: shRNA
row,Sequence,sensor-assay potency score (higher = more potent)
1,ATAACAGACATCTTCATCTTAA,-0.304
2,TTGAATAACCAGACTCTGGGTA,0.472
3,TTTCTCAACAAATCGAAGCTTT,0.0812
4,TTTCTGTCCAGAATACAACATT,-0.792
5,TTCCGCACTTTGATGAACCAGA,-0.516
6,TCTCTTTCTCAACAAATCGAAG,-1.57
7,TTATAAGTAAACATCGGCCGTA,-0.196
8,TTTCTGAGTCACATCTATGTTG,-0.762
9,TATAAGTAAACATCGGCCGTAC,0.244
10,TTATTCTGGAACTCAACCCAGT,0.03
11,TTGGAGATCATCAATCCTGGTA,0.0241
12,TTTATTCTGGAACTCAACCCAG,-0.592
13,TCTAAGTCAATCATGTCCCGGG,0.648
14,AATACAACATTGAATAACCAGA,-1.17
15,TTTCTTCACATCTTCTAACTTC,-0.0928
16,TGACACAACAATAAGCAGCCTC,-0.151
17,TAAGTCACGAAACTGAACCTTT,-0.177
18,TTTTAATTCGGTCAGTTCCAGG,-1.24
19,TTTATTGGTAGCAATGTTCCAA,0.458
20,TTATTGGTAGCAATGTTCCAAA,-1.08
21,TTGGAAAACATTCACATCTGGA,0.211
22,TTAAACAGCAGCATCCAAGGTA,0.712
23,TAAGCATCTACTATGTTCTGAA,0.161
